# Compound activity as filed in PubChem BioAssay.
# The list is not random: actives were taken first. Their share in the collection is about 4.5%.
# ALR inh: human ALR oxidase inhibition via reduced H2O2 | 290,000 compounds, 3.8% hits | inhibition, % (test concentration not listed) | P55789 | purified ALR, DTT oxidation, H2O2 HRP-luminol luminescence | AID 485317;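 active = mean replicate inhibition above about 79%, with every replicate also reaching it, limit read from the data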
# Target sequence (P55789 whole entry, looked up): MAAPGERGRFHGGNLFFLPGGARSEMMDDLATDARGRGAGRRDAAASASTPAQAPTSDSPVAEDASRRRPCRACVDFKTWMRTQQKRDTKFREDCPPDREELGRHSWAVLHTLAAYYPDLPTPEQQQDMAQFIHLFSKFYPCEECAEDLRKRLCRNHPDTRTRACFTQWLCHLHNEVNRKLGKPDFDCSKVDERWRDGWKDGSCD
# Efflux pump mplx: inhibitors of Candida antifungal efflux pumps expressed in yeast. S. cerevisiae Candida pump triplex, Nile Red efflux. inhibition, % at 10 µM. 330,000 compounds, 0.44% hits. AID 485275;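 active = plate passing quality check with inhibition over a set limit, or well fluorescence over plate mean plus 4 SD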;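 also: Nile Red retained in pooled yeast measured as flow cytometry median fluorescence; higher means more Nile Red kept so more efflux inhibition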
# HDAC3 inh: human HDAC3 inhibition | AID 2718 | recombinant HDAC3, fluorogenic peptide/trypsin coupled, fluorescence | inhibition, % at 8.3 µM | O15379 | 320,000 compounds, 0.15% hits; in the data active = inhibition above about 26%, passing the limit was not always enough
# Target sequence (O15379 whole entry, looked up): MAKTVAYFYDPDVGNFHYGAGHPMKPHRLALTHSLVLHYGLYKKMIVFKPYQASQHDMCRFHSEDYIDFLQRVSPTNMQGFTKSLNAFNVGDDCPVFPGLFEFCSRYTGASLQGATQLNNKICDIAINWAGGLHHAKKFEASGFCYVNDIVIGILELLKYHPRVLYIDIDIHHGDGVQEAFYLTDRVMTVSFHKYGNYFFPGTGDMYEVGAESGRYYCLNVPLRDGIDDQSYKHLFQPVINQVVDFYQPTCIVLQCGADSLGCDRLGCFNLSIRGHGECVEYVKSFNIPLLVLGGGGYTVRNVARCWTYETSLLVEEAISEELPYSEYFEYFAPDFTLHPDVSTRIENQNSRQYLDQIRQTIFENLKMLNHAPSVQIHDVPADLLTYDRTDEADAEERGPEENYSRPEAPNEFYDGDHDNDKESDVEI
# Rce1 inhib: blocks yeast Ras-converting enzyme; yeast membranes, quenched prenylated peptide cleavage fluorescence; 290,000 compounds, 0.27% hits; Q03530; calls only; AID 2563;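 active = fall in fluorescence gain of 50% or more versus controls, with final raw signal at or below 3038400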
# Rtt109 HAT inh: inhibitors of Candida albicans Rtt109/Vps75 histone acetyltransferase. Q5AAJ8. purified Rtt109/Vps75, ThioGlo CoA-SH fluorescence, 4 h. inhibition, % at 34.9 µM. 330,000 compounds, 0.16% hits;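 active = inhibition of at least 50% in every replicate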
# GRK2 aptamer HTS: human GRK2 inhibition via aptamer displacement. P25098. bead flow cytometry, FAM-aptamer displacement from GRK2. inhibition of aptamer binding, % at 10 µM. 330,000 compounds, 0.59% hits. AID 488847;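 active = inhibition of aptamer binding above 40%, roughly 3 SD of noise, on plates passing a quality check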;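 also: median bead fluorescence of bound FAM aptamer so fluorescent compounds give negative values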
# Hits are given with their value; n = inactive; x = no result shown; + = active, no number; ! = not active in a repeat.
SMILES,ALR inh,Efflux pump mplx,HDAC3 inh,Rce1 inhib,Rtt109 HAT inh,GRK2 aptamer HTS
COc1ccc(C(=O)CC2(CC(=O)c3ccc(OC)cc3)C(=O)N(C)C(=O)N(C)C2=O)cc1,n,n,n,n,n,n
CC1Oc2cc3c(-c4c(O)cc(O)c5c(O)c6c(cc45)OC(C)C(C)C6=O)c(O)cc(O)c3c(O)c2C(=O)C1C (stereo not drawn),n,n,n,n,n,n
COc1ccc(N2C(=O)/C(=C/c3ccc(C)o3)C(=O)NC2=S)cc1,x,x,x,n,n,x
CCCC/C(=N\O)c1c[nH]c2ccccc12,89.2,n,n,n,n,n
CN1CCN(c2ccc([N+](=O)[O-])c(Sc3nncn3C)c2)CC1,n,n,n,+,n,n
CCOC(=O)c1ccccc1NC(=O)c1c(O)[nH]c(=S)[nH]c1=O,91.6,x,n,n,n,x
CCCCCCN=C(C)c1c(O)n(Cc2ccccc2)c(=O)[nH]c1=O,n,n,n,n,n,n
Cc1ccccc1N1CCN(C2CCCN(C(=O)COc3ccccc3)C2)CC1 (stereo not drawn),n,n,n,n,n,n
O=C(O)C1Cc2ccccc2N2CCCC12 (stereo not drawn),92.5,n,n,n,n,n
O=C1NC(=O)N(c2ccccc2)C(=O)/C1=C/C=C/c1ccco1,97.2,n,n,n,n,n
O=C(Nc1ccc(F)cc1)c1c(O)c2c(n(Cc3ccccc3)c1=O)CCCC2,n,n,n,n,50.2,n
Cc1c(CC(=O)N2C[C@H]3C[C@@H](C2)c2cccc(=O)n2C3)c(=O)oc2cc(O)c(Cl)cc12,n,n,n,n,n,n
COC(=O)C1=C(C)NC(=S)NC1c1ccc(N(CCCl)CCCl)cc1Cl (stereo not drawn),x,x,x,x,n,x
CNC(=O)c1cccn(Cc2cccc(C(F)(F)F)c2)c1=O,n,n,n,n,n,n
CCN1CCN(Cc2cc(Br)cc(Br)c2O)CC1,98.6,n,n,n,n,n
CC(=O)c1cccc(NC(=O)N2C[C@H]3C[C@@H](C2)c2cccc(=O)n2C3)c1,x,n,n,x,n,n
c1ccc(Nc2ccc(Nc3ccccc3)cc2)cc1,98.4,n,n,x,n,n
COC(=O)C1=C(c2ccc(OC(F)(F)F)cc2)C[C@@H]2CC[C@H]1N2C(=O)NCCOc1ccccc1,n,n,n,x,n,n
CN1OCC2Cn3c(nc4ccccc43)C21 (stereo not drawn),n,n,n,x,n,n
Cc1ccc(N2C(=O)NC(=O)/C(=C\C=C\c3ccco3)C2=O)cc1C,96.4,n,n,n,n,n
Cc1cccc(N2C(=O)NC(=O)/C(=C\C=C\c3ccco3)C2=O)c1,n,n,n,n,n,n
CCOC(=O)c1c(-c2ccc(OC)cc2)oc2ccc(OC(=O)N(C)C)cc12,n,n,n,+,n,n
NNc1n[nH]c(=S)n1N,n,n,n,n,138.6,n
O=[N+]([O-])c1cc(O)c(O)c([N+](=O)[O-])c1,91.7,n,n,x,n,n
CCN1CCN(Cc2cc(Br)ccc2O)CC1,n,n,n,n,n,n
SMILES,ALR inh,Efflux pump mplx,HDAC3 inh,Rce1 inhib,Rtt109 HAT inh,GRK2 aptamer HTS
O=C(O)C1C2CCC(O2)C1C(=O)NC1CCCCC1 (stereo not drawn),n,n,n,n,n,n
CN(C)/C=C1/C(=O)NC(=O)N(CCNc2ncc(C(F)(F)F)cc2Cl)C1=O,n,n,n,n,n,n
C/C=C1/CC(C)C(C)(O)C(=O)OCC2CCN3CCC(OC1=O)C23 (stereo not drawn),x,n,n,n,n,n
COc1cc(/C=C2\C(=O)NC(=O)N(c3ccccc3)C2=O)cc(OC)c1O,91.0,n,n,n,n,n
C[C@]12CC[C@@H]3c4ccc(O)c(O)c4CC[C@H]3[C@@H]1CC[C@@H]2O,n,n,n,n,131.8,n
CN(C)C(Cc1ccccc1)C(=O)c1c[nH]c2ccccc12 (stereo not drawn),x,n,n,n,n,n
COC(=O)C1=C(c2ccc(OC(F)(F)F)cc2)C[C@@H]2CC[C@H]1N2C(=O)NCCOc1ccccc1Cl,n,n,33.6,x,n,n
CN(C)CCNC(=O)c1cccn(Cc2cccc(C(F)(F)F)c2)c1=O,n,n,n,+,n,n
O=C(Nc1cccnc1)c1c(O)c2c(n(Cc3ccccc3)c1=O)CCCC2,x,n,n,n,n,n
O=C(C(=C1N(Cc2ccc(Cl)nc2)CCN1Cc1ccc(Cl)nc1)[N+](=O)[O-])C(Cl)Cl,n,n,n,n,n,44.0
CNC(=O)Oc1ccc(N(C)C)cc1C(C)C,92.2,n,n,n,n,n
COP(=O)(OC)C(Nc1ccccc1)c1ccccc1 (stereo not drawn),95.8,n,n,n,n,n
O=C(c1ccccc1)C(CN1CCCC1)c1ccccc1 (stereo not drawn),97.2,n,n,n,n,n
O=C1NC(=S)N(c2ccc(F)cc2)C(=O)/C1=C/c1ccco1,92.6,n,n,n,x,99.0
C[C@H](N)CN1CCc2ccc(Br)cc21,99.3,n,n,n,n,n
CN1C(=O)N(C)C(=O)C2(Cc3c(ccc4ccccc34)N(C)C2)C1=O,98.8,n,n,n,n,n
COC(=O)C1=C(C)NC(C)=C(C(=O)OC)C1c1ccccc1[N+](=O)[O-],n,n,n,n,133.8!,n
O=[N+]([O-])c1ccc(Nc2ccccc2)cc1,n,n,n,n,n,n
c1ccc2c(c1)Sc1ccccc1N2CC1CN2CCC1CC2 (stereo not drawn),98.3,n,n,n,n,n
Nc1ccc(S(=O)(=O)N2CCCCC2c2cccnc2)cc1 (stereo not drawn),90.1,n,n,n,n,n
CCN(CC)c1ccc(CNCCc2ccccc2F)cc1,98.7,n,n,n,n,n
COc1ccc(OC)c(N2C(=O)/C(=C/c3ccco3)C(=O)NC2=S)c1,n,n,n,n,x,100.0
CN(C)CC1CSCCC1(O)c1ccccc1 (stereo not drawn),n,n,n,x,n,n
N#CC1=C(N)Oc2c(c(=O)sc3ccccc23)C1c1ccncc1 (stereo not drawn),95.4,n,n,n,n,n
Cc1c(CC(=O)N2C[C@H]3C[C@@H](C2)c2cccc(=O)n2C3)c(=O)oc2c(C)c(O)ccc12,89.4,n,n,n,n,n
SMILES,ALR inh,Efflux pump mplx,HDAC3 inh,Rce1 inhib,Rtt109 HAT inh,GRK2 aptamer HTS
Clc1ccccc1CNC1CN2CCC1CC2 (stereo not drawn),n,n,n,n,n,n
ClCCNc1nc2ccc(Cl)cc2[nH]1,98.0,n,n,n,n,n
N#CC1=C(N)Oc2c(c(=O)oc3ccccc23)C1c1cccnc1 (stereo not drawn),n,n,n,n,n,n
Cc1ccc(N2C(=O)NC(=O)/C(=C\C=C\c3ccco3)C2=O)cc1,n,n,n,n,n,n
COc1cccc(CNCCc2cccc(F)c2)c1OC,n,n,n,n,n,n
O=C1NC(=S)N(c2ccc(Cl)cc2)C(=O)/C1=C/N1CCN(C(=O)c2ccco2)CC1,96.6,n,n,n,n,n
